Screening data: PubChem, National Center for Advancing Translational Sciences (NCATS)
Hits are enriched below; roughly 4.7% of the tested compounds scored in any of these assays.
TRHR ag: qHTS for Small Molecule Agonists and Allosteric Enhancers of Human TRH Receptor: Primary Screen for Agonists; Thyrotropin-releasing hormone receptor (Homo sapiens), P34981; TRHR cells, calcium flux fluo-8, FDSS agonist mode; activation, % at 2 µM; actives 0.18% (n = 360,000); note: 0% is about no effect
Target sequence (P34981 whole entry, looked up): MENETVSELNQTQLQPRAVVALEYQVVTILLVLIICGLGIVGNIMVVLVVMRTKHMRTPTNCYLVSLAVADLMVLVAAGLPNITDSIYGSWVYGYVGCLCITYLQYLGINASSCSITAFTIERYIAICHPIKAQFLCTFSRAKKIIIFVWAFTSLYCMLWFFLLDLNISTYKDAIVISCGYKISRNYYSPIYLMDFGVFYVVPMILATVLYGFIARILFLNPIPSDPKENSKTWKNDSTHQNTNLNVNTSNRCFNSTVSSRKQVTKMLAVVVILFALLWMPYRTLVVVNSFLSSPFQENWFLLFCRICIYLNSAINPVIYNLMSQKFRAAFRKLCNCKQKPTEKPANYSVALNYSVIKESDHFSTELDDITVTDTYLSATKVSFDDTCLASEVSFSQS
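Steps: seed TRHR cells overnight; add fluo-8 no-wash Ca dye, RT 30 min–1.5 h; record 10 s baseline; pin-transfer compounds; monitor fluorescence 1 cycle/s for the agonist window. Calcium increases flag candidate agonists.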
TRHR PAM: qHTS for Small Molecule Agonists and Allosteric Enhancers of Human TRH Receptor: Primary Screen for Enhancers | Thyrotropin-releasing hormone receptor (Homo sapiens), P34981 | TRHR cells, fluo-8 calcium fluorescence, EC20 TRH enhancement | enhancement, % at 2 µM | actives 0.66% (n = 360,000) | AID 493056, 2011; in the data active = enhancement above about 30%; note: 0% is about no effect
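Enhancer read-out: after compound pinning and an initial kinetic agonist-mode read, an EC20 of TRH (10 nM final) was injected and fluo-8 calcium signal (Ex 480/Em 530) followed at 1 s/cycle for 100 cycles in TRHR-expressing cells.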
D1 potentiator: Potentiators of Human D1 Dopamine Receptor: qHTS. HEK293 TREx D1 cells, calcium flux, dopamine EC20 potentiation. actives 0.036% (n = 360,000). potentiation, % at 10 µM; in the data active = potentiation above about 30%; note: 0% is about no effect
D1 antag: Antagonist of Human D 1 Dopamine Receptor: qHTS; D(1A) dopamine receptor (Homo sapiens), P21728; HEK293 TREx D1 cells, calcium flux, dopamine EC80; active compounds read low; activity change, negative = inhibition, % at 10 µM; actives 3.2% (n = 360,000); in the data active = activity change below about -30%; note: % is set by controls: 0 for no effect and ±100 for the full control effect
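Using tetracycline-induced force-coupled D1 Hek293 cells and a calcium dye, signals were followed for 180 s after compound, then for 180 s after EC80 dopamine, to detect inhibitors.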
D1 agonist: Allosteric Agonists of the Human D1 Dopamine Receptor: qHTS; D(1A) dopamine receptor (Homo sapiens), P21728; HEK293 T-REx D1 cells, calcium flux, agonist mode; activation, % at 2 µM; actives 1% (n = 360,000); AID 504660, 2011; note: 0% is about no effect
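Agonism was scored from calcium flux recorded over 180 s (1 read/s) after pintool compound addition, following a 10-cycle baseline. Cells were inducible force-coupled HEK293 TREx D1, plated overnight at 30 C and loaded with no-wash calcium dye.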
Active calls of the source: *; . = not tested or not shown; ! = not confirmed by another sample. Cut-off read from the data, not from the text of the source, unless noted: active = activation above about 30%; inactive = the rest.

SMILES	TRHR ag	TRHR PAM	D1 potentiator	D1 antag	D1 agonist
COc1ccc(CCN2C(=S)N(C)C(=O)C2CC(=O)Nc2ccc(OC)cc2)cc1 (stereo not drawn)	1	3	-4	-11	7
CCOC(=O)c1ccc2c(c1)[nH]c(=S)n2CC	-1	-5	-1	-19	6
COc1cc(OC)c2c(OC)cccc2n1	0	-10	-4	-82*	0
COc1ccc(/C=C/C(=O)Nc2ccc(C)cc2)cc1	-1	-6	-2	-65*	1
Cc1ccc(OCC(=O)Nc2nnc(S(=O)(=O)N3c4ccccc4CC3C)s2)cc1 (stereo not drawn)	0	-7	4	3	-1
Cc1ccc(Cc2nc3ccccc3nc2SCC(=O)Nc2ccc3c(c2)OCO3)cc1	0	-7	-1	-11	0
CN(C)C(=O)CSc1nnc(CCNC(=O)OC(C)(C)C)o1	0	-5	-6	-33*	3
CN1CCC(=C2c3ccccc3C(O)c3ccccc32)CC1 (stereo not drawn)	-1	18	-8	-79*	19
CCOC(=O)c1c(/C=N/Nc2ccccc2)c2sc(C)cc2n1C	0	1	10	8	-1
CCc1ccc(S(=O)(=O)NCc2ccc3c(c2)CCN3C(=O)c2ccc(C)cc2)cc1	0	7	0	0	0
COc1ccccc1N1CCN(C(=O)CSc2nc(C)c(C)c(=O)[nH]2)CC1	-1	-2	-3	-30*	1
CSc1oc(-c2ccccc2)nc1S(=O)(=O)c1ccc(C)cc1	1	-2	-7	-35*	4
CN(Cc1nc(Cc2ccccc2F)no1)Cc1cccc2ncccc12	0	1	-6	-40*	13
O=C(Nc1ccc2c(c1)OCCO2)N1CCN(c2ccc(F)cc2)CC1	-1	0	-7	0	6
CN(C)CCCNCCCNC(=O)/C=N/O	1	-5	-8	-38*	1
COc1cc(/C=C2/C(=N)N3C(=NC2=O)SN=C3S(C)(=O)=O)ccc1OS(=O)(=O)c1ccccc1	0	-2	-2	-24	1
Cc1cccc(Cn2c(=O)n(Cc3ccccc3)c(=O)c3oc4ccccc4c32)c1	-1	-2	-4	3	1
COc1ccc(NC(=O)c2c(NCc3ccc(C)o3)sc3c2CCC(C)C3)cc1 (stereo not drawn)	0	5	-6	9	2
CC(=O)c1ccc(N2C(=O)N(Cc3cccc(C(F)(F)F)c3)c3ccccc3S2(=O)=O)cc1	0	3	-3	5	5
CCCCN(C)C(=O)CSc1nc2ccccc2nc1Cc1ccc(C)cc1	0	-3	2	9	15
COc1ccc2[nH]cc(CCN=C(NC(=O)c3ccccc3F)Nc3nc(C)cc(C)n3)c2c1	-3	3	-4	8	1
COc1ccc(Cl)cc1NC(=O)CCCn1c(C)c2cnn(-c3ccccc3)c(=O)c2c1C	0	2	-5	-79*	1
Cc1ccc(/C=N/NC(=O)Cn2nnc(N)n2)cc1	0	-22	-8	-74*	1
CCOC(=O)C1C(=O)NC(c2ccccc2)=NC1c1ccc(C(C)C)cc1 (stereo not drawn)	0	-8	-3	-34*	0
CCOc1ccc(S(=O)(=O)N(CCO)CCO)cc1-c1nc2c(C(C)(C)C)nn(C)c2c(=O)[nH]1	0	4	30*	-1	1
SMILES	TRHR ag	TRHR PAM	D1 potentiator	D1 antag	D1 agonist
O=C(CN(Cc1ccc(Cl)cc1)C(=O)c1csnn1)NCc1ccccc1	0	7	.	-2	5
CCOC(=O)C1(CCc2ccccc2)CCN(Cc2ccc(O)cc2)CC1	0	2	-6	-86*	18
CCOc1ccc(N2C(=O)/C(=C/c3cccs3)N(C)C2=S)cc1	1	-7	-8	-37*	7
COc1ccc2sc(N(Cc3cccnc3)C(=O)C3COc4ccccc4O3)nc2c1 (stereo not drawn)	0	0	0	.	9
CCOC(=O)c1ccccc1NC(=O)c1c(-c2ccccc2)noc1C	1	7	-6	-10	32*
COc1cc(/C=N\NC(=O)c2ccc(-c3ccccc3)cc2)cc(OC)c1O	-1	-3	-3	-31*	0
Cc1ccc(S(=O)(=O)c2nnn3c2nc(N2CCN(c4ccccc4F)CC2)c2ccccc23)cc1C	0	4	-1	-4	0
COc1cc2c(cc1OC)C(C1C(=O)CCCC1=O)N(C(=O)CCl)CC2 (stereo not drawn)	0	3	-2	3	0
Cc1nc2scc(C)n2c(=O)c1S(=O)(=O)N1CCN(c2ccccc2)CC1	0	-1	-3	-4	-4
COc1ccc(-c2nnc(SCc3ccc(C(=O)O)cc3)n2C)cc1OC	-1	-2	4	-19	5
COc1cc2c(cc1O)C(Cc1ccc(O)cc1)[N+](C)([O-])CC2 (stereo not drawn)	0	3	-6	-38*	2
Cc1c(C(=O)N2CCOCC2)oc2c1-c1nn(CC(=O)NCc3cccc(Cl)c3)cc1CC2	0	1	-6	-3	2
CC(C)c1nnc(SCC(=O)NC(C)(C)C)n1C	1	-1	2	-3	2
COc1ccc(CNC(=O)Cn2ccc3cc(S(=O)(=O)N4CCCCC4)ccc32)cc1OC	0	-4	-1	-5	2
CC1CCc2nn(CC(=O)Nc3ccccc3Cl)cc2C1 (stereo not drawn)	0	-2	-2	11	-1
CCOc1ccc(CN2CCN(Cc3cc4ccccc4[nH]3)CC2CCO)cc1 (stereo not drawn)	24	-7	6	-30*	41*
CCOc1ccc(C(=O)N2CCC(c3ccncc3)CC2)cc1	-1	-6	-3	-11	3
CSc1ccc(CN2CCN(C(C)C)C(CCO)C2)cc1 (stereo not drawn)	-1	-3	0	-35*	0
c1cncc(-c2nn[nH]n2)c1	0	40*	6	-1	3
